RORgamma inh: qHTS for inhibitors of ROR gamma transcriptional activity. Nuclear receptor ROR-gamma (Mus musculus), P51450. Drosophila S2 Gal4-RORgamma UAS-luciferase reporter, 20 h. AID 2551, 2010. Potency, µM (highest dose often 53.6 µM), hits mostly inhibitors. 310,000 tested, 5.4% active; also: nearly all actives have a fitted effect of over 60% in size
Target sequence (P51450 whole entry, looked up, the tested form may be a part): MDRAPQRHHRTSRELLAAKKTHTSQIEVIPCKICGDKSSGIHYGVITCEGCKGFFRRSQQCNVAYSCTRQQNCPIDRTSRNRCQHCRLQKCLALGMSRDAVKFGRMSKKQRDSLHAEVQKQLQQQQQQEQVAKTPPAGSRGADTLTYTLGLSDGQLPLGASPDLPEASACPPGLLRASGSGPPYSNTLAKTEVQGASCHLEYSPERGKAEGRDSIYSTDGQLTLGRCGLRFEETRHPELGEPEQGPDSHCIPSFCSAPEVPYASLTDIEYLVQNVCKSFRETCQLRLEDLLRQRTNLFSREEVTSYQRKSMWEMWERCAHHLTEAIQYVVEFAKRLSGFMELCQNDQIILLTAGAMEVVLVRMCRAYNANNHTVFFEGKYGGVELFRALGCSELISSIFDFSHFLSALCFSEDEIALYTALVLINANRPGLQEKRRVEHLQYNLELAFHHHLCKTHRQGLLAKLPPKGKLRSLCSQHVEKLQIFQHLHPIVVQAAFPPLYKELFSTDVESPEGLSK
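Using a luciferase readout, inhibitors were identified by reduced reporter activity in Drosophila cells coexpressing a copper-inducible Gal4–ROR gamma fusion and UAS-driven Photinus luciferase, incubated 20 hr after 700 uM copper sulfate.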
Epigenetic reg: Quantitative High-Throughput Screen for Regulators of Epigenetic Control; murine LDR cells, GFP reporter derepression, 30 h; Potency, µM (highest dose often 53.9 µM), most hits filed as activators; 280,000 tested, 0.2% active; AID 1865, 2009; also: nearly all actives have a fitted effect of over 60% in size
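Murine LDR cells carrying a silenced, genomically integrated CMV-driven GFP reporter were exposed to compound for 30 hours at 37 C. After PBS washes, GFP-positive cells (20–120 um objects) were counted by laser-scanning microplate cytometry.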
Sfp PPTase inh: qHTS Assay for Inhibitors of Bacillus subtilis Sfp phosphopantetheinyl transferase (PPTase) | 4'-phosphopantetheinyl transferase ffp (Bacillus subtilis), Q9F4F7 | Biochemical Sfp PPTase activity, qHTS | Potency, µM, hits mostly inhibitors | 310,000 tested, 3.5% active | AID 1490, 2009;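 also: the enzyme is Sfp with the accession as filed and its product quenches rhodamine fluorescence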
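Fluorescence-quenching assay with 15 nM Sfp, 5 uM rhodamine-CoA and 12.5 uM BHQ-2-labelled ybbR peptide in pH 7.6 Hepes/MgCl2 buffer. Enzyme was pre-incubated with compound for 15 min at room temperature. Rate was taken from the 30-min fluorescence change (525/598 nm).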
PINK1 modulator: A Quantitative High throughput Screen to Identify Chemical Modulators of PINK1 Expression; PINK1 immunofluorescence, high-content cytometry, 24 h; Potency, µM (top dose mostly 76.6 µM), hits mostly activators; 410,000 tested, 0.2% active; AID 624263, 2012; active = well fitted activation curve with a large enough effect; inconclusive = small, poorly fitted or top-dose-only effect; cell line not stated here; also: nearly all actives have a fitted effect of over 65% in size
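Decision-based qHTS: stable cells, 24 h exposure to five compound concentrations, CCCP as control. Fixed cells stained for PINK1 plus nuclear, mitochondrial and cell markers, cytometer read.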
ClpP mod: qHTS Assay for Activators of ClpP. Potency, µM (top dose mostly 57.5 µM). AID 651965, 2013. purified B. subtilis ClpP, FRET peptide cleavage, 20 min. 340,000 tested, 1.9% active. ATP-dependent Clp protease proteolytic subunit (Bacillus subtilis (strain 168)), P80244; active = well fitted falling curve with a large enough effect; inconclusive = small, poorly fitted or top-dose-only effect; inactive = no such curve, though single readings can be large or run the other way; also: the source files actives as falling curves though it sought activators and does not explain the sign; nearly all actives have a fitted effect of over 65% in size
Target sequence (P80244 whole entry, looked up): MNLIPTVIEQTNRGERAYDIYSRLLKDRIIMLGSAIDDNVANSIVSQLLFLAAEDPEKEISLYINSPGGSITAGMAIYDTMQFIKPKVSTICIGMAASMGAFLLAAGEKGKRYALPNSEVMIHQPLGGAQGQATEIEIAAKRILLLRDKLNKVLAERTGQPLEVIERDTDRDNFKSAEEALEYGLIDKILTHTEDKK
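FRET quenching reversal measured ClpP activation: 10 microg/mL B. subtilis ClpP at pH 8 with the FRET-FV decapeptide, read at 430 nm after 320 nm excitation. The 20-min minus 0-min signal was scaled between DMSO/no-enzyme wells and ADEP (5.8 microM final).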
VP16 counter: VP16 counterscreen qHTS for inhibitors of ROR gamma transcriptional activity. Drosophila S2 Gal4-VP16 UAS-luciferase, luminescence, 20 h. Potency, µM (series often up to 53.6 µM), actives largely listed as inhibitors. 310,000 tested, 3.5% active;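 also: Gal4-VP16 expression switched on by copper sulfate through the metallothionein promoter; nearly all actives have a fitted effect of over 50% in size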
Numbers stand for hits; 0 = inactive; ? = inconclusive; - = no result shown; [ ] = dose if it differs, or a comment. Only some compounds are listed: those with a hit (about 8.1% of all), similar ones and a draw of the others. Unless noted, calls follow the shape of the dose curve; as a rule, active = well fitted curve in the direction sought with a large enough effect; inconclusive = small, poorly fitted or top-dose-only effect, or another doubt; inactive = no such curve, though single readings can be large; an effect the other way counts as inactive or inconclusive.

SMILES	RORgamma inh	Epigenetic reg	Sfp PPTase inh	PINK1 modulator	ClpP mod	VP16 counter
N#Cc1nc(Cc2ccccc2)oc1N1CCC(C(N)=O)CC1	0	0	0	0	12.6µM	0
Cc1ccc(S(=O)(=O)NNC(=O)c2ccc(C(=O)N(c3ccccc3)c3ccccc3)cc2)cc1	-	-	-	0	0	-
O=C(O)c1ccc(N2C(=O)c3[nH]nc(-c4ccccc4)c3C2c2ccccc2)cc1 (stereo not drawn)	0	0	0	0	0	0
Clc1ccc(-c2csc3ncnc(Sc4nnnn4C4CC4)c23)cc1	-	-	-	0	0	-
CC(C)c1ccc(NC(=O)CSc2nc(=O)n(Cc3cccnc3)c3c2CCC3)cc1	-	0	-	0	0	-
COC(=O)c1ccc(CSc2cc(C)c3ccccc3n2)o1	?	0	25.1µM	0	-	?
Cc1cnc(-n2ncc(C(=O)N(CCO)C(C)C)c2-c2cccs2)nc1-c1ccc(F)cc1	-	-	-	0	-	-
CC1CCCCN1C(=O)CSc1n[nH]c(-c2ccccc2Cl)n1 (stereo not drawn)	-	0	-	0	0	-
O=C(N=Nc1c(O)[nH]c2ccccc12)c1cccs1	?	0	0	0	-	0
Cc1ccc(S(=O)(=O)N(C)Cc2ccc(C(=O)NN=C(CC(C)C)CC(C)C)cc2)cc1	10µM	0	0	0	0	?
Cc1cc(C(=O)CSc2nnc(-c3ccc(Cl)cc3)n2C)c(C)n1CC1CCCO1 (stereo not drawn)	0	0	0	?	0	0
CCc1ccc(C(=O)c2cn(CC(=O)Nc3ccc(OC)c(Cl)c3)c3nc(C)ccc3c2=O)cc1	-	16µM	-	0	0	-
CN(C)c1ncc2nc(-c3ccccc3)c(=O)n(CCC#N)c2n1	0	-	0	0	-	0
CCOC(=O)c1cc(OC(=O)c2cc(OC)c(OC)c(OC)c2)n(-c2ccccc2)n1	-	0	-	0	0	-
C=C(C)COc1ccc(-c2nc(N)ncc2Oc2ccccc2OC)c(O)c1	0	0	0	0	0	0
CCOC(=O)c1ccc(-n2c(CN(CC)CC)nc3ccc([N+](=O)[O-])cc3c2=O)cc1	0	0	22µM	0	0	0
CCNC(=O)N1c2ccc(OCC)cc2C(C)=CC1(C)C	0	0	?	0	0	0
COc1cc2c3nnc(-c4ccc(F)cc4)c-3cn(Cc3ccccc3F)c2cc1OC	6.3µM	6.3µM	?	?	-	5µM
CC1=C(C(=O)Nc2cccnc2)C(c2ccc(F)cc2)n2nc(SCc3ccccc3F)nc2N1 (stereo not drawn)	-	0	-	0	0	-
CCc1nn(CC(=O)NCCCc2ccccc2)c(=O)c2cc3ccccc3n12	-	0	-	0	0	-
Cc1cc(C)nc(-n2nc(C)c3c2NC(=O)CC3c2cccc(O)c2)n1 (stereo not drawn)	-	0	-	0	0	-
O=C(Nc1ccncc1)c1ccc(-c2ccccc2)cc1	7.94µM	0	0	0	0	?
COc1ccc(C(=O)CSc2nnc(-c3ccco3)n2C)cc1	0	0	0	0	0	0
Cc1ccccc1C(=O)N/N=C/c1ccc(Sc2ccccn2)o1	0	0	0	0	0	0
CCOc1ccc(CCn2c3c(c(=O)[nH]c2=O)C(NC(=O)c2cccc(F)c2)(C(F)(F)F)C(=O)N3)cc1OCC (stereo not drawn)	-	0	-	0	0	-
SMILES	RORgamma inh	Epigenetic reg	Sfp PPTase inh	PINK1 modulator	ClpP mod	VP16 counter
Cc1cccc(NC(=S)Nc2ccccn2)c1C	1.12µM	0	0	0	0	1.78µM
COc1ccc(-n2c(=S)[nH]c3ccccc3c2=S)cc1	0.5µM	-	0	0	0	0.71µM
COC(=O)CSC1=C(C#N)C(c2ccccc2)CC(=O)N1 (stereo not drawn)	0	0	?	0	0	0
CCc1cc[n+](-c2nc([O-])sc2C=O)cc1	0	0	50µM	0	0	0
COc1ccc(C(=O)N2CC(=O)Nc3ccc(C)cc3C2c2ccccc2)c(OC)c1 (stereo not drawn)	-	0	-	0	0	-
CSc1ccccc1C(=O)N1CCN(c2cccc(Cl)c2)CC1	0	0	0	0	-	0
O=C(O)C1CCCCC1C(=O)Nc1ccccc1Nc1ccccc1 (stereo not drawn)	0	0	0	0	25µM	0
OCCCc1cn(Cc2ccccc2)c2ccccc12	0	-	0	0	18µM	0
Cc1cccc(NC(=S)NCc2ccccn2)c1	5µM	0	0	0	0	?
Cc1cc(C)c2nc(N3CCCN(C(=O)c4ccco4)CC3)c(C#N)cc2c1	?	0	44.7µM	-	0	?
Cc1ccc(S(=O)(=O)NNC(=O)c2csnn2)cc1	0	0	0	0	0	0
CC1=C(C(=O)OC2CCCCC2)C(c2cccnc2)n2nnnc2N1 (stereo not drawn)	0	0	0	0	0	15.8µM
COc1ccc(C(=O)Nn2c(SCC(=O)NCc3ccccc3)nc3ccccc3c2=O)cc1	10µM	0	0	0	0	0
Cc1ccc(-n2c(C)c3c(C)nnc(C)c3c2C)cc1C	?	0	?	0	0	0
Cc1cccc(C(=O)n2c(=S)nc3ccccn32)c1	2.5µM	0	40µM	0	0	3.2µM
S=c1nc(-c2ccccc2)[nH]n1-c1ccccc1	7.9µM	0	40µM	0	0	11µM
O=C(c1cc(-c2ccccc2O)on1)N1CCc2ccccc2C1	0	0	0	0	0	?
CCOC(=O)c1c(C)nc2c(C#N)cnn2c1C	0	0	0	0	?	0
CCOC(=O)CN1NC2(CCC(C(C)(C)C)CC2)NC1=S (stereo not drawn)	10µM	0	22µM	0	0	?
Cc1ccc(NC(=O)C(=O)NCC(c2cccnc2)N2CCc3ccccc32)cc1Cl (stereo not drawn)	-	0	-	0	0	-
Cc1cnn(-c2nc(-c3ccccc3)cc(-c3ccccc3)n2)c1	3.2µM	0	0	0	-	11µM
COc1ccccc1N(Cc1ccccc1)S(=O)(=O)c1cccc(C(=O)Nc2ncccc2C)c1	-	-	-	0	0	-
O=C(NCCc1cccs1)c1ccc(Cn2c(SCc3ccc(F)cc3)nc3cccnc32)cc1	-	0	-	0	25µM	-
CC1CCCCN1Cc1c(O)ccc2c(=O)c(-c3ccc(Cl)cc3)coc12 (stereo not drawn)	0	0	0	0	12.6µM	0
Cc1cc(NC(=O)CSc2nc3cc(Cl)ccc3o2)no1	12.6µM	-	0	0	-	0
CCc1c(C)nc2ncnn2c1NCCc1ccc(OC)cc1	0	0	0	0	0	18µM
